# Laboratory results published in the supplement of paper PMC10037445.
# Several values for one entry are separate records, joined by “and”; a condition that tells them apart may be missing. Identical values can stand only once. Whole data set: some 2,900 compounds, median “NF-kB SEAP reporter activity, fold change vs agonist alone” near 0.99, cut for the highest 2% near 2.6. This excerpt belongs to a sample that is enriched for the highest values.
# Experiments:
# RAW-Dual [1] = assay: NF-kB SEAP reporter activity, fold change vs agonist alone; cytotoxicity flag (confluency mask): not cytotoxic; higher = enhanced NF-kB activity
# How it was run: (§1)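 Cytotoxic wells were those whose IncuCyte confluency was below 70% of agonist controls in both mask sets. The cells were RAW-Dual macrophages at 50,000 cells/well in DMEM on 384-well plates, dosed with 50 nL of library stock by pin tool, stimulated with a PRR agonist 1 h later, and kept at 37 °C, 5% CO2 for 20 hours. IRF and NF-κB reporter activity, as fold change over agonist-alone wells, came from supernatant read by QuantiLuc luminescence and QuantiBlue absorbance, respectively.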
# RAW-Dual [2] = assay: NF-kB SEAP reporter activity, fold change vs agonist alone; higher = enhanced NF-kB activity
# How it was run: as §1
# RAW-Dual [3] = assay: NF-kB SEAP reporter activity, fold change vs agonist alone; cytotoxicity flag (confluency mask): cytotoxic (confluency <70% of control); higher = enhanced NF-kB activity
# How it was run: as §1
# [4] = agonist: ODN 1826 (TLR9) 0.5 ug/mL
# [5] = agonist: Pam2CSK4 (TLR2/6) 0.1 ug/mL
# [6] = agonist: Pam3CSK4 (TLR2/1) 0.1 ug/mL
# [7] = library stock concentration (final ~1000-fold dilution): 10 mM, cytotoxicity flag (confluency mask): not cytotoxic, agonist: MPLA (TLR4) […]
# [8] = library stock concentration (final ~1000-fold dilution): 10 mM, cytotoxicity flag (confluency mask): not cytotoxic, agonist: Imiquimod (TLR7) […]
smiles,measurement,setting,value
CO/N=C(\C(=O)NC1C(=O)N2C(C(=O)O)=C(CSc3nnnn3C)CSC12)c1csc(N)n1.CO/N=C(\C(=O)NC1C(=O)N2C(C(=O)O)=C(CSc3nnnn3C)CSC12)c1csc(N)n1.Cl (configuration not stated) (library stock concentration (final ~1000-fold dilution): 10 mM),NF-kB SEAP reporter activity,RAW-Dual [1]; agonist: LPS (TLR4) 0.1 ug/mL,0.999
same,NF-kB SEAP reporter activity,RAW-Dual [1]; [4],0.966
same,NF-kB SEAP reporter activity,RAW-Dual [1]; [5],1.14
same,NF-kB SEAP reporter activity,RAW-Dual [1]; [6],0.939
CO/N=C(\C(=O)NC1C(=O)N2C(C(=O)O)=C(CSc3nnnn3C)CSC12)c1csc(N)n1.CO/N=C(\C(=O)NC1C(=O)N2C(C(=O)O)=C(CSc3nnnn3C)CSC12)c1csc(N)n1.Cl (configuration not stated),NF-kB SEAP reporter activity,RAW-Dual [2]; [7],1.06
Cl.Cl.N/C(=N\OCC(O)CN1CCCCC1)c1cccnc1 (configuration not stated) (library stock concentration (final ~1000-fold dilution): 10 mM),NF-kB SEAP reporter activity,RAW-Dual [1]; agonist: LPS (TLR4) 0.1 ug/mL,1.1
same,NF-kB SEAP reporter activity,RAW-Dual [1]; [4],0.949
same,NF-kB SEAP reporter activity,RAW-Dual [1]; [5],1.15
same,NF-kB SEAP reporter activity,RAW-Dual [1]; [6],1.09
Cl.Cl.N/C(=N\OCC(O)CN1CCCCC1)c1cccnc1 (configuration not stated),NF-kB SEAP reporter activity,RAW-Dual [2]; [8],0.94
same,NF-kB SEAP reporter activity,RAW-Dual [2]; [7],1.08
NC(CSC(c1ccccc1)(c1ccccc1)c1ccccc1)C(=O)O (configuration not stated) (library stock concentration (final ~1000-fold dilution): 10 mM),NF-kB SEAP reporter activity,RAW-Dual [1]; agonist: LPS (TLR4) 0.1 ug/mL,0.775
same,NF-kB SEAP reporter activity,RAW-Dual [1]; [4],0.732
same,NF-kB SEAP reporter activity,RAW-Dual [1]; [5],0.699
same,NF-kB SEAP reporter activity,RAW-Dual [1]; [6],0.656
NC(CSC(c1ccccc1)(c1ccccc1)c1ccccc1)C(=O)O (configuration not stated),NF-kB SEAP reporter activity,RAW-Dual [2]; [8],0.946
same,NF-kB SEAP reporter activity,RAW-Dual [2]; [7],0.976
O=C(O)CC(O)CC(O)C=Cc1c(C2CC2)nc2ccccc2c1-c1ccc(F)cc1 (configuration not stated),NF-kB SEAP reporter activity,RAW-Dual [2]; [8],2.52
same,NF-kB SEAP reporter activity,RAW-Dual [2]; [7],2.05
CC(C)c1nc(N(C)S(C)(=O)=O)nc(-c2ccc(F)cc2)c1/C=C/C(O)CC(O)CC(=O)O (configuration not stated),NF-kB SEAP reporter activity,RAW-Dual [2]; [7],1.1
CC(C)c1nc(N(C)S(C)(=O)=O)nc(-c2ccc(F)cc2)c1C=CC(O)CC(O)CC(=O)O (configuration not stated),NF-kB SEAP reporter activity,RAW-Dual [2]; [8],0.909
same,NF-kB SEAP reporter activity,RAW-Dual [2]; [7],1.05
CC(C)c1c(C(=O)Nc2ccccc2)c(-c2ccccc2)c(-c2ccc(F)cc2)n1CCC(O)CC(O)CC(=O)O (configuration not stated) (library stock concentration (final ~1000-fold dilution): 10 mM),NF-kB SEAP reporter activity,RAW-Dual [1]; agonist: LPS (TLR4) 0.1 ug/mL,1.85 and 2.93
same,NF-kB SEAP reporter activity,RAW-Dual [1]; [4],1.49 and 1.82
same,NF-kB SEAP reporter activity,RAW-Dual [1]; [5],1.03 and 1.49
same,NF-kB SEAP reporter activity,RAW-Dual [1]; [6],1.3 and 1.42
CC(C)c1nc(N(C)S(C)(=O)=O)nc(-c2ccc(F)cc2)c1C=CC(O)CC(O)CC(=O)O (configuration not stated) (library stock concentration (final ~1000-fold dilution): 10 mM),NF-kB SEAP reporter activity,RAW-Dual [1]; agonist: LPS (TLR4) 0.1 ug/mL,1.43
same,NF-kB SEAP reporter activity,RAW-Dual [1]; [4],1.24
same,NF-kB SEAP reporter activity,RAW-Dual [1]; [5],1.01
same,NF-kB SEAP reporter activity,RAW-Dual [1]; [6],1.2
CC(C)c1nc(N(C)S(C)(=O)=O)nc(-c2ccc(F)cc2)c1/C=C/C(O)CC(O)CC(=O)O (configuration not stated) (library stock concentration (final ~1000-fold dilution): 10 mM),NF-kB SEAP reporter activity,RAW-Dual [1]; agonist: LPS (TLR4) 0.1 ug/mL,0.973
same,NF-kB SEAP reporter activity,RAW-Dual [1]; [4],1.18
same,NF-kB SEAP reporter activity,RAW-Dual [1]; [5],1.21
same,NF-kB SEAP reporter activity,RAW-Dual [1]; [6],1.1
O=C(O)CC(O)CC(O)C=Cc1c(C2CC2)nc2ccccc2c1-c1ccc(F)cc1 (configuration not stated) (library stock concentration (final ~1000-fold dilution): 10 mM),NF-kB SEAP reporter activity,RAW-Dual [1]; agonist: LPS (TLR4) 0.1 ug/mL,3
same,NF-kB SEAP reporter activity,RAW-Dual [1]; [4],3
same,NF-kB SEAP reporter activity,RAW-Dual [1]; [5],2.4
same,NF-kB SEAP reporter activity,RAW-Dual [1]; [6],3.31
CC(C)n1c(C=CC(O)CC(O)CC(=O)O)c(-c2ccc(F)cc2)c2ccccc21 (configuration not stated),NF-kB SEAP reporter activity,RAW-Dual [2]; [8],2.45
same,NF-kB SEAP reporter activity,RAW-Dual [2]; [7],2.14
CC(C)n1c(C=CC(O)CC(O)CC(=O)O)c(-c2ccc(F)cc2)c2ccccc21 (configuration not stated) (library stock concentration (final ~1000-fold dilution): 10 mM),NF-kB SEAP reporter activity,RAW-Dual [1]; agonist: LPS (TLR4) 0.1 ug/mL,3.64
same,NF-kB SEAP reporter activity,RAW-Dual [1]; [4],2.92
same,NF-kB SEAP reporter activity,RAW-Dual [1]; [5],2.13
same,NF-kB SEAP reporter activity,RAW-Dual [1]; [6],3.38
O=c1[nH]c(=S)[nH]c2nc(-c3ccccc3)c(-c3ccccc3)nc12 (library stock concentration (final ~1000-fold dilution): 10 mM),NF-kB SEAP reporter activity,RAW-Dual [1]; agonist: LPS (TLR4) 0.1 ug/mL,0.947
same,NF-kB SEAP reporter activity,RAW-Dual [1]; [4],0.854
same,NF-kB SEAP reporter activity,RAW-Dual [1]; [5],0.938
same,NF-kB SEAP reporter activity,RAW-Dual [1]; [6],0.926
O=c1[nH]c(=S)[nH]c2nc(-c3ccccc3)c(-c3ccccc3)nc12,NF-kB SEAP reporter activity,RAW-Dual [2]; [8],0.796
same,NF-kB SEAP reporter activity,RAW-Dual [2]; [7],0.977
Br.CCCc1cc(-c2nc(-c3ccc(C)cc3)cs2)ccn1,NF-kB SEAP reporter activity,"RAW-Dual [2]; library stock concentration (final ~1000-fold dilution): 10 mM, cytotoxicity flag (confluency mask): cytotoxic (confluency <70% of control), agonist: Imiquimod (TLR7) […]",1.1
same,NF-kB SEAP reporter activity,"RAW-Dual [2]; library stock concentration (final ~1000-fold dilution): 10 mM, cytotoxicity flag (confluency mask): cytotoxic (confluency <70% of control), agonist: MPLA (TLR4) […]",1.37
Br.CCCc1cc(-c2nc(-c3ccc(C)cc3)cs2)ccn1 (library stock concentration (final ~1000-fold dilution): 10 mM),NF-kB SEAP reporter activity,RAW-Dual [3]; agonist: LPS (TLR4) 0.1 ug/mL,1.54
same,NF-kB SEAP reporter activity,RAW-Dual [3]; [4],1.04
same,NF-kB SEAP reporter activity,RAW-Dual [3]; [5],1.07
same,NF-kB SEAP reporter activity,RAW-Dual [3]; [6],0.895
Cc1cccc(CN2CCN(C(c3ccccc3)c3ccc(Cl)cc3)CC2)c1.Cl.Cl (configuration not stated),NF-kB SEAP reporter activity,"RAW-Dual [2]; library stock concentration (final ~1000-fold dilution): 2 mM, cytotoxicity flag (confluency mask): not cytotoxic, agonist: Imiquimod (TLR7) […]",0.843
same,NF-kB SEAP reporter activity,"RAW-Dual [2]; library stock concentration (final ~1000-fold dilution): 2 mM, cytotoxicity flag (confluency mask): not cytotoxic, agonist: MPLA (TLR4) […]",1.15
Cc1cccc(CN2CCN(C(c3ccccc3)c3ccc(Cl)cc3)CC2)c1.Cl.Cl (configuration not stated) (library stock concentration (final ~1000-fold dilution): 2 mM),NF-kB SEAP reporter activity,RAW-Dual [1]; agonist: LPS (TLR4) 0.1 ug/mL,1.51
same,NF-kB SEAP reporter activity,RAW-Dual [1]; [4],0.87
same,NF-kB SEAP reporter activity,RAW-Dual [1]; [5],0.931
same,NF-kB SEAP reporter activity,RAW-Dual [1]; [6],0.984
Brc1ccc(C2CN3CCSC3=N2)cc1.O=C(O)C(=O)O (configuration not stated),NF-kB SEAP reporter activity,RAW-Dual [2]; [8],0.948
same,NF-kB SEAP reporter activity,RAW-Dual [2]; [7],1.01
Brc1ccc(C2CN3CCSC3=N2)cc1.O=C(O)C(=O)O (configuration not stated) (library stock concentration (final ~1000-fold dilution): 10 mM),NF-kB SEAP reporter activity,RAW-Dual [1]; agonist: LPS (TLR4) 0.1 ug/mL,1.48
same,NF-kB SEAP reporter activity,RAW-Dual [1]; [4],0.888
same,NF-kB SEAP reporter activity,RAW-Dual [1]; [5],0.956
same,NF-kB SEAP reporter activity,RAW-Dual [1]; [6],1.01
CC(=N)NCc1cccc(CN)c1.Cl.Cl (library stock concentration (final ~1000-fold dilution): 10 mM),NF-kB SEAP reporter activity,RAW-Dual [1]; agonist: LPS (TLR4) 0.1 ug/mL,0.956
same,NF-kB SEAP reporter activity,RAW-Dual [1]; [4],1.03
same,NF-kB SEAP reporter activity,RAW-Dual [1]; [5],1.02
same,NF-kB SEAP reporter activity,RAW-Dual [1]; [6],0.859
